From PubChem BioAssay AID1626 (SRMLSC, 2009)
Among all 220,000 compounds or so, about 2,000 (0.91%) were called active. Roughly 2% stayed inconclusive and do not appear here. A selection follows. Measured potencies and affinities stand elsewhere. Values without a mark were called inactive. Cut-off read from the data, not from the text of the source: inconclusive = inhibition above about 80% without an active follow-up result; inactive = below that; test concentration not stated here.

assay: M. tuberculosis H37Rv growth inhibitors, H37Rv strain (AID 1626); details: stronger effect = higher value, concentration not given here;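 note: bacteria incubated seven days before Alamar blue readout; 0% = bacteria only wells and 100% = bacteria with antibiotic wells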

| SMILES | inhibition [%] |
| --- | --- |
| C#CCOCCOCCOCCNc1nc(N2CCN(C(=O)[C@H](CCC(=O)O)n3cc(C(N)[C@H](C)CC)nn3)CC2)nc(N2CCN(C(=O)[C@H](Cc3ccc(O)cc3)n3cc(C(N)[C@H](C)CC)nn3)CC2)n1 (stereo not given in full) | 0.56 |
| Cc1cccc(NC2=C/C(=N/S(=O)(=O)c3cccs3)c3ccccc3C2=O)c1 | 1.87 |
| Cc1ccccc1NC1=C/C(=N\S(=O)(=O)c2cccs2)c2ccccc2C1=O | 61.1 |
| O=C1C(Nc2ccccc2)=C/C(=N/S(=O)(=O)c2cccs2)c2ccccc21 | 76.6 |
| Cc1ccc(NC2=C/C(=N/S(=O)(=O)c3cccs3)c3ccccc3C2=O)cc1C | 0.28 |
| CC(=O)Nc1ccc(S(=O)(=O)NC(C)C(=O)NCCc2ccc(F)cc2)cc1 (stereo not given) | 1.81 |
| O=C(COCC(=O)NCc1ccccc1)NCc1ccccc1 | -4.59 |
| CCN(CC)S(=O)(=O)c1cc(F)ccc1OC | -2.44 |
| CC(C)n1nnc2c(=O)oc3ccccc3c21 | 11.1 |
| CCn1nnc2c(=O)oc3ccccc3c21 | 13.4 |
| COc1cc2c(cc1OC)C(c1cc([N+](=O)[O-])ccc1O)NCC2 (stereo not given) | -9.49 |
| CC(=O)c1cccc(NC(=O)N2CCc3ccccc3C2)c1 | -10.8 |
| COCCOC(=O)C1=C(N)OC2=C(C(=O)CC(C)(C)C2)C1c1ccncc1 (stereo not given) | -0.69 |
| O=C1NN(c2ccc(Cl)c(Cl)c2)C(=O)/C1=C/c1cccc(OC(=O)c2cccs2)c1 | 34.2 |
| Cc1ccc(N2C(=O)NC(=O)/C(=C/c3ccc(OC(=O)c4cccs4)cc3)C2=O)cc1 | 4.29 |
| COc1c(Cl)cc(Cl)cc1C(=O)Nc1ccccc1N1CCN(C(C)=O)CC1 | 1.59 |
| CCOC(=O)c1[nH]cnc1C(=O)Nc1ccccc1OC | -3.28 |
| O=C(Cn1nnc(-c2ccc(Cl)cc2)n1)NCC1CCCCC1 | 3.64 |
| CCC1CCCCN1CC(=O)Nc1cc(OC)c(OC)cc1C#N (stereo not given) | -5.44 |
| O=C(CC1SCCNC1=O)Nc1cccc([N+](=O)[O-])c1 (stereo not given) | -1.32 |
| Oc1ccc(Cl)cc1C=Nc1ccc(Br)cc1 | -2.18 |
| Oc1ccc(Br)cc1C=Nc1ccc(Cl)cc1 | 3.2 |
| COCC(C)NC(=O)c1oc2c(c1C)C1(CCC2)SCCS1 (stereo not given) | 5.96 |
| COc1ccc(C2(O)CC3CCC(C2)N3c2nc(C)cc(C)c2C#N)cc1 (stereo not given) | -5.82 |

| SMILES | inhibition [%] |
| --- | --- |
| Cc1cc(N2CCCC2)nc(N2C3CCC2CC(O)(c2ccc(F)cc2)C3)n1 (stereo not given) | 0.78 |
| COc1ccc(NC(=O)C2CCN(c3cc(C)nc(-c4ccccc4)n3)CC2)cc1 | 11.4 |
| Cc1cc(N2CCN(c3ccc(F)cc3)CC2)nc(-c2ccccc2)n1 | 4.82 |
| O=C(Cc1c(O)c2ccccc2[nH]c1=O)NCc1ccc(F)cc1 | -5.49 |
| CCn1ccnc1CNC(=O)CC1C(=O)NCCN1CC(c1ccccc1)c1ccccc1 (stereo not given) | 4.83 |
| CCN(Cc1ccccc1)C(=O)COC(=O)Cn1cnc2ccccc21 | 3.35 |
| OC(Cn1ccnc1)c1ccc(Cl)cc1Cl (stereo not given) | -10.3 |
| Clc1ccc(OCCn2ccnc2)c(Br)c1 | 1.12 |
| Clc1ccc(OCCn2ccnc2)c(Cl)c1 | -5.05 |
| S=C(NCCCn1ccnc1)Nc1ccc(Cl)cc1Cl | 5.11 |
| OCC[C@H]1C[C@H](O)[C@@H](O)[C@@]2(CCCCO2)O1 | -8.14 |
| S=C(NCc1ccccc1Cl)Nc1ccccc1Cl | 9.29 |
| COc1ccccc1-n1cc(C(=O)c2cc(Cl)ccc2O)cc(C#N)c1=O | 7.62 |
| CC(=O)OC(C(=O)NC1CCCCC1)c1ccc(C)cc1 (stereo not given) | -5.04 |
| CCCC(C)C(=O)OCC(=O)Nc1ccc(Br)cc1 (stereo not given) | 10.2 |
| COC(=O)c1ccc(NC(=O)CSCc2ccc(C)cc2)cc1 | 70.8 |
| Cc1ccc(NC(=O)CSCc2ccc(F)cc2)cc1 | 76.7 |
| COc1ccc(-n2c(-c3ccc(Cl)cc3)c[n+]3c2CCCCC3)cc1 | -11.5 |
| O=C(C1CCC(CNc2c(N3CCOCC3)c(=O)c2=O)CC1)N1CCN(c2ccccc2)CC1 (stereo not given) | -8.11 |
| COc1ccc(CN2CCc3ccccc3C2)c(OC)c1 | -5.76 |
| Cc1ccc(S(=O)(=O)N2CCN=C2c2ccccc2)cc1C | 0.57 |
| O=c1c([N+](=O)[O-])cccn1Cc1cccc(Cl)c1 | -8.12 |
| NC(=O)c1ccc(C(F)(F)F)n(Cc2cccc(Cl)c2)c1=O | 17.3 |
| COC(=O)c1ccc(Cn2cc(C(F)(F)F)ccc2=O)cc1 | 2.66 |

| SMILES | inhibition [%] |
| --- | --- |
| COC(=O)c1cc(Br)c(=O)n(Cc2ccc(C(=O)O)cc2)c1 | -9.26 |
| CC(C)NC(=O)COC(=O)c1ccc(Oc2ccccc2)cc1 | -7 |
| c1ccc(-c2ccc(OCCCNC3CCCC3)cc2)cc1 | 11.4 |
| O=C1c2oc3ccccc3c(=O)c2C(c2cccc(Br)c2)N1Cc1ccco1 (stereo not given) | 1.43 |
| Cc1ccc2oc3c(c(=O)c2c1)C(c1cccc(Br)c1)N(Cc1ccco1)C3=O (stereo not given) | 1.98 |
| CN1CCN(C(=S)c2cn(CCOc3ccccc3)c3ccccc23)CC1 | 13 |
| Cc1cc(N/C=C(\C#N)S(=O)(=O)c2ccccc2Cl)nc(C)n1 | -9.07 |
| CC1=CC(C)(C)N2C(=O)C(=Nc3ccc(O)cc3)c3cccc1c32 | 3 |
| COc1cc2c3c(c1)C(C)=CC(C)(C)N3C(=O)C2=O | -3.11 |
| CC(=O)N/C(=C\c1cccc([N+](=O)[O-])c1)C(=O)NC1CCCCC1 | -0.9 |
| CCN(CC)S(=O)(=O)c1ccc(/C=C/C(=O)O)cc1 | -3.16 |
| CS(=O)(=O)N(Cc1ccccc1)c1ccc(C(=O)NCC2CCCO2)cc1 (stereo not given) | -13.4 |
| CCn1c(/C=C/c2ccccc2[N+](=O)[O-])nc2ccccc2c1=O | 2.98 |
| CCn1c(/C=C/c2cccc([N+](=O)[O-])c2)nc2ccccc2c1=O | -7.86 |
| Cc1ccc(NC(=O)CCNC(=O)c2ccco2)cc1 | 3.05 |
| COc1ccc(NCc2nnc(SCC(=O)NNC(=O)c3ccc(C)cc3)n2C)cc1 | -19.4 |
| CCN1CCN(c2oc(COc3ccc(-c4ccccc4)cc3)nc2C#N)CC1 | 10.7 |
| COc1ccc(N2CCN(c3oc(COc4ccccc4)nc3C#N)CC2)cc1 | -5.04 |
| O=S(=O)(c1ccc2oc(=S)[nH]c2c1)N1CCCCC1 | -5.83 |
| CCC(C)[C@H](NC(=O)NCc1ccc(S(N)(=O)=O)cc1)C(=O)OC (stereo not given in full) | 6.6 |
| Cn1cnc2c1c(=O)n(Cc1ccccc1)c(=O)n2C | -6.11 |
| Oc1ccc(N2CCN(c3ncnc4sc(-c5ccccc5)cc34)CC2)cc1 | 69.8 |
| c1ccc(-c2cc3c(N4CCCC4)ncnc3s2)cc1 | 2.65 |
| CN1CCN(c2ncnc3sc(-c4ccccc4)cc23)CC1 | 0.51 |

| SMILES | inhibition [%] |
| --- | --- |
| c1ccc(-c2cc3c(N4CCN(c5ncccn5)CC4)ncnc3s2)cc1 | -0.33 |
| O=C(NCCN1CCOCC1)N1CCOCC1 | -3.24 |
| COc1ccc(Cl)cc1NC(=O)c1ccccc1C | 4.11 |
| Cc1cc(C)c2nc(SC(C)C#N)cc(C)c2c1 (stereo not given) | 9.89 |
| O=C(CN(Cc1ccco1)C(=O)c1ccccc1)Nc1ccc(Cl)c(Cl)c1 | 0.53 |
| O=C(Nc1cccc([N+](=O)[O-])c1)C12CC3CC(C1)CC(n1cnc([N+](=O)[O-])n1)(C3)C2 | 3.76 |
| O=C(Nc1ccccc1)C12CC3CC(C1)CC(n1cnc([N+](=O)[O-])n1)(C3)C2 | 3.45 |
| O=C1c2ccsc2SCCN1Cc1ccccc1Cl | 8.66 |
| COCCNC(=O)/C(C#N)=C\c1ccc(CNC(=O)C(=O)Nc2ccc(C)c(C)c2)o1 | -19 |
| CCC(=O)N1CCc2cc(S(=O)(=O)CCC(=O)NCc3ccco3)ccc21 | -7.3 |
| O=C(c1ccc2ccccc2c1)C1CCCN(C(=O)CCn2cnnn2)C1 (stereo not given) | 3.36 |
| COc1ccc(C(O)c2nccn2C)cc1 (stereo not given) | 4.48 |
| Cn1ccnc1C(O)c1ccccc1 (stereo not given) | 6.73 |
| O=C(NN1C(=O)C2C(C1=O)C1C=CC2C12CC2)c1ccc(Cl)cc1 (stereo not given) | 7.63 |
| Cc1ccc(NS(=O)(=O)c2cccc([N+](=O)[O-])c2)nc1 | 2.81 |
| Cc1ccc(-c2nnc(N3CCN(C(=O)CN4CCOCC4)CC3)c3ccccc23)cc1 | 0.29 |
| CC1(C)Cc2c(C#N)c(N3CCN(C(=O)c4ccco4)CC3)nc(Cc3ccccc3)c2CO1 | -5.53 |
| CC(C)C(=O)N1CCN(c2nc(-c3ccccc3)c3c(c2C#N)CCCC3)CC1 | 7.25 |
| O=C(c1ccco1)N1CCN(c2nnc(-c3ccccc3)c3ccccc23)CC1 | 1.18 |
| CCc1nc(N2CCN(C(=O)c3ccccc3)CC2)c(C#N)c2c1COC(C)(C)C2 | -3.57 |
| CCC(=O)N1CCN(c2nc(-c3ccccc3)c3c(c2C#N)CCCC3)CC1 | 6.35 |
| O=C(/C=C/c1ccc(Br)cc1)NCc1cccs1 | 8.29 |
| Cc1cc(C)cc(N2C(=O)CSC2c2cccs2)c1 (stereo not given) | -1.33 |
